# Laboratory results as given in PubChem BioAssay (NCI).
# Values joined by “and” are separate entries in the source; they are usually repeats but may differ in a detail not shown here. Equal values may be shown once. About 79,000 compounds went through this panel and 15% of them were active in at least one assay; those are over-represented in the sample as a whole. The source holds several records for some structures; these can differ, active in one and inactive in another. Active and inactive are the calls of the source. Cut-off read from the data, not from the text of the source: active = growth inhibition above about 70%; inactive = the rest.
# Columns and labels:
# [1] = NCI Yeast Anticancer Drug Screen. Data for the rad50 strain (AID 155);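 note: 0% = growth of vehicle-only cultures of the same strain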; details: S. cerevisiae rad50 strain growth inhibition, stronger effect = higher value
# Summary of the method: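 A DNA repair-deficient yeast mutant serves as the test organism; compound-induced growth inhibition is calculated against vehicle-treated cells.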
# [2] = NCI Yeast Anticancer Drug Screen. Data for the mec2-1 strain (AID 157); details: S. cerevisiae mec2-1 strain, stronger effect = higher value
# Summary of the method: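 Readout is yeast growth inhibition, normalised to vehicle-treated controls, in the mec2-1 strain exposed to compound.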
# [3] = NCI Yeast Anticancer Drug Screen. Data for the sgs1 mgt1 strain (AID 161);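 note: 0% = growth of cultures given vehicle only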; details: S. cerevisiae sgs1 mgt1 strain, stronger effect = higher value
# Summary of the method: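 Compounds are added to genetically altered yeast, and growth is compared with cultures given vehicle alone to give percent inhibition.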
# [4] = NCI Yeast Anticancer Drug Screen. Data for the cln2 rad14 strain (AID 165);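 note: 0% = growth equal to vehicle treated cultures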; details: S. cerevisiae cln2 rad14 strain, stronger effect = higher value
# Summary of the method: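 Relative to vehicle controls, growth inhibition of compound-treated cln2 rad14 yeast was recorded.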
# [5] = NCI Yeast Anticancer Drug Screen. Data for the bub3 strain (AID 167); details: S. cerevisiae bub3 mutant strain, stronger effect = higher value
# Summary of the method: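 Inhibition values come from growth of compound-treated mutant yeast normalised to vehicle-treated controls.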
# [6] = NCI Yeast Anticancer Drug Screen. Data for the mlh1 rad18 strain (AID 175); details: S. cerevisiae mlh1 rad18 strain growth inhibition, stronger effect = higher value
# Summary of the method: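 Test agents were incubated with a yeast strain of defined genotype (DNA damage repair defect). Inhibition of growth was derived by comparison with vehicle-exposed cultures.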
# [7] = NCI Yeast Anticancer Drug Screen. Data for the wt1 strain (AID 149);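 note: 0% = growth of vehicle-treated wt1 cultures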; details: S. cerevisiae wt1 strain (SPY 50644) growth inhibition, stronger effect = higher value
# Summary of the method: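 Vehicle-normalised growth inhibition; strain wt1; compound exposure.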
# [8] = NCI Yeast Anticancer Drug Screen. Data for the rad50EPP+ strain (AID 151);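 note: 0% = growth of vehicle-treated control cultures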; details: S. cerevisiae rad50 mutant strain, stronger effect = higher value
# Summary of the method: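 Exposing the rad50EPP+ strain to each compound, growth was compared with vehicle-only cultures to give inhibition.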
# [9] = NCI Yeast Anticancer Drug Screen. Data for the rad14 strain (AID 159);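 note: 0% = growth of vehicle-treated control cultures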; details: S. cerevisiae rad14 strain growth inhibition, stronger effect = higher value
# Summary of the method: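 Vehicle-treated cultures served as the baseline for growth inhibition of a DNA repair-mutant yeast strain exposed to each compound.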
# [10] = NCI Yeast Anticancer Drug Screen. Data for the CLN2oe strain (AID 163);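 note: 0% = growth of vehicle-only control cultures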; details: S. cerevisiae CLN2oe strain, stronger effect = higher value
# Summary of the method: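 Values reflect how much compound exposure reduced yeast growth, referenced to vehicle-exposed cells. Assay organism is a strain with a defined genetic change affecting cell-cycle control.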
# [11] = NCI Yeast Anticancer Drug Screen. Data for the wt2 strain (AID 169);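 note: 0% = growth of vehicle-treated yeast cultures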; details: S. cerevisiae wt2 strain growth inhibition, stronger effect = higher value
# Summary of the method: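 Values express reduction in yeast growth under compound treatment, referenced to vehicle-treated cells.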
# [12] = NCI Yeast Anticancer Drug Screen. Data for the mlh1 strain (AID 171);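 note: 0% = growth of vehicle-treated control cultures of the same strain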; details: S. cerevisiae mlh1 strain growth inhibition, stronger effect = higher value
# Summary of the method: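 Steps: expose the defined-mutant yeast strain to compound; expose a parallel culture to vehicle; measure growth; express compound effect as inhibition relative to the vehicle culture.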
# [13] = NCI Yeast Anticancer Drug Screen. Data for the sgs1 strain (AID 173);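 note: 0% = growth of vehicle-only control cultures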; details: S. cerevisiae sgs1 mutant, stronger effect = higher value
# Summary of the method: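 Treat defined-mutant yeast with compound; measure growth; calculate inhibition relative to vehicle-treated cells.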
# [14] = NCI Yeast Anticancer Drug Screen. Data for the rad18 strain (AID 177); details: S. cerevisiae rad18 mutant growth inhibition, stronger effect = higher value
# Summary of the method: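 A genetically defined yeast mutant impaired in DNA damage repair was treated with test compounds, then its growth was measured against cultures receiving vehicle alone.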
# [15] = at 5.0 µM (retest, dose inferred, filed as 0.5)
# [16] = at 50.0 µM (retest, dose inferred, filed as 5.0)
compound,measurement,setting,value
CCCCCCCCCCCC[N+](C)(C)C,growth inhibition,[1]; [15],-9% (inactive) and -3% (inactive) and 12% (inactive)
same,growth inhibition,[1]; [16],98% (active) and 96% (active) and 99% (active)
same,growth inhibition,[1]; at 50.0 µM,49.9% (inactive) and 80.2% (active) and 39.5% (inactive)
same,growth inhibition,[2]; [15],-3% (inactive) and 0% (inactive) and 22% (inactive)
same,growth inhibition,[2]; [16],99% (active) and 98% (active) and 100% (active)
same,growth inhibition,[2]; at 50.0 µM,53.3% (inactive) and 89.5% (active) and 92.2% (active)
same,growth inhibition,[3]; [15],-8% (inactive) and -3% (inactive) and 49% (inactive)
same,growth inhibition,[3]; [16],98% (active) and 97% (active) and 99% (active)
same,growth inhibition,[3]; at 50.0 µM,49% (inactive) and 92.5% (active) and 48.6% (inactive)
same,growth inhibition,[4]; [15],3% (inactive) and -1% (inactive) and 2% (inactive)
same,growth inhibition,[4]; [16],97% (active) and 96% (active) and 99% (active)
same,growth inhibition,[4]; at 50.0 µM,71.8% (active) and -21.6% (inactive) and 66.2% (inactive)
same,growth inhibition,[5]; [15],14% (inactive) and 9% (inactive) and 18% (inactive)
same,growth inhibition,[5]; [16],95% (active) and 98% (active) and 100% (active)
same,growth inhibition,[5]; at 50.0 µM,57.2% (inactive) and 82.1% (active) and 97.2% (active)
same,growth inhibition,[6]; [15],-4% (inactive) and -5% (inactive) and 4% (inactive)
same,growth inhibition,[6]; [16],96% (active) and 95% (active) and 99% (active)
same,growth inhibition,[6]; at 50.0 µM,83.3% (active) and 91% (active) and 80.5% (active)
O=Cn1c2ccccc2c2ccccc21,growth inhibition,[7]; at 1.2 µM,-16% (inactive)
same,growth inhibition,[7]; at 3.7 µM,-14% (inactive)
same,growth inhibition,[7]; at 11.0 µM,-8% (inactive)
same,growth inhibition,[7]; at 33.0 µM,-7% (inactive)
same,growth inhibition,[7]; at 100.0 µM,23% (inactive)
same,growth inhibition,[8]; at 1.2 µM,-54% (inactive)
same,growth inhibition,[8]; at 3.7 µM,-27% (inactive)
same,growth inhibition,[8]; at 11.0 µM,0% (inactive)
same,growth inhibition,[8]; at 33.0 µM,10% (inactive)
same,growth inhibition,[8]; at 100.0 µM,91% (active)
same,growth inhibition,[1]; at 1.2 µM,-42% (inactive)
same,growth inhibition,[1]; at 3.7 µM,-4% (inactive)
same,growth inhibition,[1]; [15],63% (inactive)
same,growth inhibition,[1]; at 11.0 µM,9% (inactive)
same,growth inhibition,[1]; at 33.0 µM,-1% (inactive)
same,growth inhibition,[1]; [16],90% (active)
same,growth inhibition,[1]; at 50.0 µM,64.2% (inactive)
same,growth inhibition,[1]; at 100.0 µM,82% (active)
same,growth inhibition,[9]; at 1.2 µM,-32% (inactive)
same,growth inhibition,[9]; at 3.7 µM,-20% (inactive)
same,growth inhibition,[9]; at 11.0 µM,-19% (inactive)
same,growth inhibition,[9]; at 33.0 µM,-20% (inactive)
same,growth inhibition,[9]; at 100.0 µM,25% (inactive)
same,growth inhibition,[3]; [15],-16% (inactive)
same,growth inhibition,[3]; [16],46% (inactive)
same,growth inhibition,[3]; at 50.0 µM,33.5% (inactive)
same,growth inhibition,[10]; at 1.2 µM,-12% (inactive)
same,growth inhibition,[10]; at 3.7 µM,-15% (inactive)
same,growth inhibition,[10]; at 11.0 µM,1% (inactive)
same,growth inhibition,[10]; at 33.0 µM,-21% (inactive)
same,growth inhibition,[10]; at 100.0 µM,39% (inactive)
same,growth inhibition,[4]; [15],59% (inactive)
same,growth inhibition,[4]; [16],74% (active)
same,growth inhibition,[4]; at 50.0 µM,20.6% (inactive)
same,growth inhibition,[5]; at 1.2 µM,-26% (inactive)
same,growth inhibition,[5]; at 3.7 µM,-8% (inactive)
same,growth inhibition,[5]; [15],42% (inactive)
same,growth inhibition,[5]; at 11.0 µM,13% (inactive)
same,growth inhibition,[5]; at 33.0 µM,-21% (inactive)
same,growth inhibition,[5]; [16],66% (inactive)
same,growth inhibition,[5]; at 50.0 µM,60.9% (inactive)
same,growth inhibition,[5]; at 100.0 µM,60% (inactive)
same,growth inhibition,[11]; at 1.2 µM,-12% (inactive)
same,growth inhibition,[11]; at 3.7 µM,-21% (inactive)
same,growth inhibition,[11]; at 11.0 µM,-7% (inactive)
same,growth inhibition,[11]; at 33.0 µM,-18% (inactive)
same,growth inhibition,[11]; at 100.0 µM,46% (inactive)
same,growth inhibition,[12]; at 1.2 µM,-18% (inactive)
same,growth inhibition,[12]; at 3.7 µM,-17% (inactive)
same,growth inhibition,[12]; at 11.0 µM,4% (inactive)
same,growth inhibition,[12]; at 33.0 µM,-2% (inactive)
same,growth inhibition,[12]; at 100.0 µM,65% (inactive)
same,growth inhibition,[13]; at 1.2 µM,-32% (inactive)
same,growth inhibition,[13]; at 3.7 µM,-37% (inactive)
same,growth inhibition,[13]; at 11.0 µM,-8% (inactive)
same,growth inhibition,[13]; at 33.0 µM,-15% (inactive)
same,growth inhibition,[13]; at 100.0 µM,57% (inactive)
same,growth inhibition,[6]; [15],54% (inactive)
same,growth inhibition,[6]; [16],97% (active)
same,growth inhibition,[6]; at 50.0 µM,70.8% (active)
same,growth inhibition,[14]; at 1.2 µM,-41% (inactive)
same,growth inhibition,[14]; at 3.7 µM,-32% (inactive)
same,growth inhibition,[14]; at 11.0 µM,-26% (inactive)
same,growth inhibition,[14]; at 33.0 µM,-21% (inactive)
same,growth inhibition,[14]; at 100.0 µM,65% (inactive)
S=c1[nH]nc(Cc2ccccc2)c(=S)[nH]1,growth inhibition,[7]; at 1.2 µM,-47% (inactive)
same,growth inhibition,[7]; at 3.7 µM,-14% (inactive)
same,growth inhibition,[7]; at 11.0 µM,30% (inactive)
same,growth inhibition,[7]; at 33.0 µM,92% (active)
same,growth inhibition,[7]; at 100.0 µM,97% (active)
same,growth inhibition,[8]; at 1.2 µM,-22% (inactive)
same,growth inhibition,[8]; at 3.7 µM,-10% (inactive)
same,growth inhibition,[8]; at 11.0 µM,-11% (inactive)
same,growth inhibition,[8]; at 33.0 µM,16% (inactive)
same,growth inhibition,[8]; at 100.0 µM,48% (inactive)
same,growth inhibition,[1]; at 1.2 µM,-17% (inactive)
same,growth inhibition,[1]; at 3.7 µM,-6% (inactive)
same,growth inhibition,[1]; [15],63% (inactive)
same,growth inhibition,[1]; at 11.0 µM,36% (inactive)
same,growth inhibition,[1]; at 33.0 µM,89% (active)
same,growth inhibition,[1]; [16],55% (inactive)
same,growth inhibition,[1]; at 50.0 µM,72.6% (active)
same,growth inhibition,[1]; at 100.0 µM,95% (active)
same,growth inhibition,[2]; at 1.2 µM,-8% (inactive)
same,growth inhibition,[2]; at 3.7 µM,-6% (inactive)
same,growth inhibition,[2]; [15],7% (inactive)
same,growth inhibition,[2]; at 11.0 µM,29% (inactive)
same,growth inhibition,[2]; at 33.0 µM,91% (active)
same,growth inhibition,[2]; [16],75% (active)
same,growth inhibition,[2]; at 50.0 µM,64.2% (inactive)
same,growth inhibition,[2]; at 100.0 µM,96% (active)
same,growth inhibition,[9]; at 1.2 µM,-3% (inactive)
same,growth inhibition,[9]; at 3.7 µM,26% (inactive)
same,growth inhibition,[9]; at 11.0 µM,69% (inactive)
same,growth inhibition,[9]; at 33.0 µM,94% (active)
same,growth inhibition,[9]; at 100.0 µM,97% (active)
same,growth inhibition,[3]; [15],41% (inactive)
same,growth inhibition,[3]; [16],83% (active)
same,growth inhibition,[3]; at 50.0 µM,86.3% (active)
same,growth inhibition,[10]; at 1.2 µM,26% (inactive)
same,growth inhibition,[10]; at 3.7 µM,25% (inactive)
same,growth inhibition,[10]; at 11.0 µM,35% (inactive)
same,growth inhibition,[10]; at 33.0 µM,91% (active)
same,growth inhibition,[10]; at 100.0 µM,96% (active)
same,growth inhibition,[4]; [15],45% (inactive)
same,growth inhibition,[4]; [16],67% (inactive)
same,growth inhibition,[4]; at 50.0 µM,39.4% (inactive)
same,growth inhibition,[5]; at 1.2 µM,16% (inactive)
same,growth inhibition,[5]; at 3.7 µM,21% (inactive)
same,growth inhibition,[5]; [15],46% (inactive)
same,growth inhibition,[5]; at 11.0 µM,51% (inactive)
same,growth inhibition,[5]; at 33.0 µM,94% (active)
same,growth inhibition,[5]; [16],79% (active)
same,growth inhibition,[5]; at 50.0 µM,71.2% (active)
same,growth inhibition,[5]; at 100.0 µM,97% (active)
same,growth inhibition,[11]; at 1.2 µM,-40% (inactive)
same,growth inhibition,[11]; at 3.7 µM,-1% (inactive)
same,growth inhibition,[11]; at 11.0 µM,62% (inactive)
same,growth inhibition,[11]; at 33.0 µM,94% (active)
same,growth inhibition,[11]; at 100.0 µM,95% (active)
same,growth inhibition,[13]; at 1.2 µM,2% (inactive)
same,growth inhibition,[13]; at 3.7 µM,10% (inactive)
same,growth inhibition,[13]; at 11.0 µM,64% (inactive)
same,growth inhibition,[13]; at 33.0 µM,95% (active)
same,growth inhibition,[13]; at 100.0 µM,97% (active)
same,growth inhibition,[6]; [15],53% (inactive)
same,growth inhibition,[6]; [16],60% (inactive)
same,growth inhibition,[6]; at 50.0 µM,75.2% (active)
same,growth inhibition,[14]; at 1.2 µM,9% (inactive)
same,growth inhibition,[14]; at 3.7 µM,3% (inactive)
same,growth inhibition,[14]; at 11.0 µM,42% (inactive)
same,growth inhibition,[14]; at 33.0 µM,94% (active)
same,growth inhibition,[14]; at 100.0 µM,97% (active)
